Assay outcomes as filed in PubChem.
p53null 39C kill – selectivity test: cytotoxicity in p53 null cells, nonpermissive temperature; 0.97% of 55,000 active; H1299 p53-null (neo) cells, 39C, ATPlite viability, 24 h; Potency, µM (series often up to 46.1 µM), for the others: at the highest dose activity, negative = cell killing, actives largely listed as cytotoxic;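 further: potency means the concentration at half of the fitted maximal effect; 0% = DMSO only and -100% = full killing by 100 µM tamoxifen; nearly all actives have a fitted effect of over 50% in size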
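ATP-luminescence viability readout (ATPlite, 20 min RT) after 24 hr compound treatment at 39C of H1299-neo or H1299-p53A138V cells; titration up to 46 uM; normalized to DMSO and 100 uM tamoxifen; Hill-fit AC50.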
mTORC1 inh – inhibitors of mTORC1 signaling in Tsc2-/- p53-/- MEF cells | Tsc2-/- p53-/- MEF, phospho-rpS6 immunofluorescence/PI, 24 h | Potency, µM (titrated, usually from 38.3 µM), without a hit: at the highest dose activity change, negative = inhibition, most hits filed as inhibitors | 0.78% of 44,000 active | AID 493208;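 further: potency means the concentration at half of the fitted maximal effect; plate controls were DMSO for no effect and rapamycin for full effect; nearly all actives have a fitted effect of over 50% in size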
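Compounds act on Tsc2-/-, p53-/- fibroblasts carrying an empty vector for 24 h before fixation and dual staining for phospho-S6 and DNA (propidium iodide). Values are percentages of cells above a rapamycin-defined pS6/PI threshold.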
S16 F2sN tox – toxic to S16 Pmp22-F2sN Schwann cells. S16 Pmp22-F2sN Schwann cells viability, CellTiter-Glo, 24 h. Potency, µM (titrated, usually from 57.5 µM), for inactives: top-dose activity change, negative = cytotoxicity, hits mostly cytotoxic. 0.48% of 43,000 active. AID 1508642; further: potency means the concentration at half of the fitted maximal effect; on the % scale 0 is the no-effect control and ±100 the full control effect; nearly all actives have a fitted effect of over 65% in size
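Viability was measured by CellTiter-Glo luminescence (15 min, room temperature). This followed 24 h at 37 °C of compound exposure (23 nL pin transfer) in S16 Pmp22-F2sN Schwann cells, 500-1,000 per well.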
SKOV3 invasion – ovarian cancer metastasis inhibition, 3D TME model | SKOV3ip1-GFP adhesion/invasion on 3D omental model, fluorescence | Potency, µM (highest dose often 45.8 µM), for the others: at the highest dose activity change, negative = inhibition, actives largely listed as inhibitors | 0.1% of 46,000 active;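 further: potency means the concentration at half of the fitted maximal effect; plate controls were DMSO wells for no effect and tomatine positive control wells for full effect; nearly all actives have a fitted effect of over 65% in size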
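Adhesion/invasion was scored as fixed GFP-labeled SKOV3ip1 cell counts (488/509 nm), normalized to DMSO and tomatine controls. Cancer cells in serum-free medium, with four compound doses (0.36-46 umol/L), sat 2 hr at RT then 16 hr at 37 C on a 48 hr fibroblast/mesothelial/ECM culture.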
PMP22 txn – modulators of PMP22 gene transcription in S16 Schwann cells; 2% of 43,000 active; Potency, µM (series often up to 57.5 µM), without a hit: top-dose activity change, negative = inhibition, hits mostly inhibitors; S16 Pmp22-F2sN Schwann cells (luciferase reporters placed in the Pmp22 gene), FLuc/NLuc coincidence luminescence, 24 h; active means clear falling dose curves in both reporters; inconclusive means both reporters move, but less clearly or upward; inactive means either reporter flat; the % is the NLuc reporter signal; further: potency means the concentration at half of the fitted maximal effect; on the % scale 0 is the no-effect control and ±100 the full control effect
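qHTS, 1536-well. Cells seeded, compounds added by pin tool, 24 h 37C. Nano-Glo reagent 1 (lysis/FLuc), 10 min RT, read; Stop&Glo, 10 min RT, read NLuc.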
p53null 32C kill – selectivity test: cytotoxicity in p53 null cells, permissive temperature | H1299-neo p53 null cells, ATP luminescence, 24 h, 32C | Potency, µM (series often up to 46.1 µM), for inactives: at the top dose activity change, negative = cytotoxicity, usual class: cytotoxic | 0.62% of 55,000 active;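 further: potency means the concentration at half of the fitted maximal effect; 0% = DMSO only and -100% = full killing by 100 µM tamoxifen; nearly all actives have a fitted effect of over 55% in size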
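We seeded p53-null H1299-neo cells, incubated them overnight at 37C, and added compounds across a range up to 46 uM. After 24 hours at 32C, ATP reagent was applied for 20 min at room temperature and luminescence recorded.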
NLuc sat counter – inhibits NanoLuc at saturating substrate, PMP22 counter-screen | shares compounds with PMP22 txn | Secreted NLuc enzyme (filtered S16 cell medium), Nano-Glo luminescence | Potency, µM (top dose mostly 57.5 µM), inactives show top-dose activity change, negative = inhibition, hits mostly inhibitors | 4% of 690 active | AID 1508638; further: potency means the concentration at half of the fitted maximal effect; on the % scale 0 is the no-effect control and ±100 the full control effect
NLuc Km ctr – counter-screen for PMP22 expression modulators: NanoLuc inhibition at Km; shares compounds with PMP22 txn; secreted NLuc enzyme, coelenterazine luminescence, Km conditions; Potency, µM (doses to about 57.5 µM), for inactives: at the highest dose activity change, negative = inhibition, actives largely listed as inhibitors; 5% of 690 active; AID 1508639; further: potency means the concentration at half of the fitted maximal effect; on the % scale 0 is the no-effect control and ±100 the full control effect
FLuc ctr PMP22 – firefly luciferase enzyme inhibition artifact for PMP22 screen. purified P. pyralis FLuc, luminescence, 10 min. 690 tested, under 10 active. Potency, µM (series often up to 57.5 µM), for inactives: top-dose activity, negative = inhibition, hits mostly inhibitors. shares compounds with PMP22 txn; further: % of control where 0% means no effect
Target sequence (P08659 whole entry, looked up): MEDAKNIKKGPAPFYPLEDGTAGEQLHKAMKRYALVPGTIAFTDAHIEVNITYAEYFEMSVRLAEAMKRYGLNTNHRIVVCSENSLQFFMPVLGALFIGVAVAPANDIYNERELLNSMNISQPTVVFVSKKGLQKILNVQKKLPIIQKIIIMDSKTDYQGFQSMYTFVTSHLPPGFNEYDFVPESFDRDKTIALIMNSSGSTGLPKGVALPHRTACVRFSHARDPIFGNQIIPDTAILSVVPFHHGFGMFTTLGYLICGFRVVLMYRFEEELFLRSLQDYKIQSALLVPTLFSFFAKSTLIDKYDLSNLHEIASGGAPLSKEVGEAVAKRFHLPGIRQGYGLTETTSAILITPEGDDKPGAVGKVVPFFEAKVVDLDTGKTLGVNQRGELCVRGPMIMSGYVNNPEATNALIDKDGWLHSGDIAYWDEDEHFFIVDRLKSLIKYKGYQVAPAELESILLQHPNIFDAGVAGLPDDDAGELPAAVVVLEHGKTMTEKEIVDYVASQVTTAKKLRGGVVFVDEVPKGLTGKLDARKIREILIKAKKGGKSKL
S16 F2sN tox cnf – S16 Schwann cell cytotoxicity, confirmatory; Potency, µM (top dose mostly 57.5 µM), for inactives: at the top dose activity change, negative = viability loss, usual class: cytotoxic; 7% of 690 active; S16 Schwann cells viability, CellTiter-Glo ATP luminescence, 24 h; shares compounds with PMP22 txn; AID 1508641; further: potency means the concentration at half of the fitted maximal effect; on the % scale 0 is the no-effect control and ±100 the full control effect
PMP22 txn cnf – PMP22 transcription modulation, confirmatory; shares compounds with PMP22 txn; S16 Schwann cells Pmp22-F2sN, dual luciferase, 24 h; Potency, µM (highest dose often 57.5 µM), for inactives: at the top dose activity change, negative = inhibition, most hits filed as inhibitors; 22% of 690 active; AID 1508646; active means clear falling dose curves in both reporters; inconclusive means both reporters move, but less clearly or upward; inactive means either reporter flat; the % is the FLuc reporter signal; further: potency means the concentration at half of the fitted maximal effect
PMP22 prot conf – confirmation of modulators of rat PMP22 protein expression | shares compounds with PMP22 txn | 95 tested, under 10 active | S16 Schwann cells Pmp22-HiBiT, luminescence, 48 h | Potency, µM (titrated, usually from 27.9 µM), for the others: top-dose activity change, negative = inhibition, actives largely listed as inhibitors
Target sequence (P25094 whole entry, looked up): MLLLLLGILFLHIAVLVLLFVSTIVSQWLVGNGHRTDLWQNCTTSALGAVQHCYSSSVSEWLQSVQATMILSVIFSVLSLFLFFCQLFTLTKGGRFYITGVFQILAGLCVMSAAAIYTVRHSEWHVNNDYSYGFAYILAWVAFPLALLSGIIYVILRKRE
Active calls of the source: *. This is a sample that favours compounds with a hit; in the whole collection about 3.1% have one here. Unless noted, the call rests on the fitted dose curve; in most records, active means well fitted curve in the direction sought with a large enough effect; inconclusive means small, poorly fitted or top-dose-only effect, or another doubt; inactive means no such curve, though single readings can be large; an effect the other way counts as inactive or inconclusive.

What do the screens show for `O=C(Nc1ccc(Br)cc1F)N1CC=C(c2c[nH]c3ccccc23)CC1`?
p53null 39C kill: 24.8%; mTORC1 inh: -0.1%; S16 F2sN tox: -10.1%; SKOV3 invasion: inactive; PMP22 txn: inconclusive; p53null 32C kill: 14.8%; NLuc sat counter: -12.6%; NLuc Km ctr: inconclusive; FLuc ctr PMP22: -11.8%; S16 F2sN tox cnf: 10.0%; PMP22 txn cnf: -17.4%

How did COCCCn1c(=N)c(C(=O)NCc2ccco2)cc2c(=O)n3cccc(C)c3nc21 do in these assays?
p53null 39C kill: 15.4%; mTORC1 inh: 2.4%; S16 F2sN tox: 5.7%; SKOV3 invasion: inactive; PMP22 txn: 14.1µM*; p53null 32C kill: 4.2%; NLuc sat counter: -7.5%; NLuc Km ctr: 0.9%; FLuc ctr PMP22: 1.5%; S16 F2sN tox cnf: inconclusive; PMP22 txn cnf: inconclusive

What do the screens show for `COc1cc(C)c(Sc2cnc(NC(=O)c3ccc(CNC(C)C(C)(C)C)cc3)s2)cc1C(=O)N1CCN(C(C)=O)CC1` (stereo unspecified)?
SKOV3 invasion: 19.0%

How did COc1cc2nccc(Oc3ccc(NC(=O)C4(C(=O)Nc5ccc(F)cc5)CC4)cc3)c2cc1OC do in these assays?
SKOV3 invasion: -5.8%

What do the screens show for `CCOC(=O)C1CCN(C(=O)C2CCN(c3nnc(C)c4c(C)n(-c5ccccc5)nc34)CC2)CC1`?
p53null 39C kill: -3.8%; mTORC1 inh: -5.3%; S16 F2sN tox: 18.3%; SKOV3 invasion: inactive; PMP22 txn: 14.1µM*; p53null 32C kill: 19.5%; NLuc sat counter: -9.8%; NLuc Km ctr: -0.2%; FLuc ctr PMP22: 3.0%; S16 F2sN tox cnf: 2.5%; PMP22 txn cnf: -22.4%

Results for COc1ccc(NC(=O)c2c(C)oc3ccc(O)c(CN4CCCC(C)C4)c23)cc1 (stereo unspecified) ?
p53null 39C kill: -13.4%; mTORC1 inh: inconclusive; SKOV3 invasion: 2.8%; p53null 32C kill: -5.5%

Results for O=C(CCCn1c(=O)c2ccccc2n(CC(=O)Nc2ccc(F)cc2F)c1=O)NCc1ccccc1Cl ?
p53null 39C kill: -28.4%; mTORC1 inh: -8.1%; S16 F2sN tox: 13.4%; SKOV3 invasion: inactive; PMP22 txn: inconclusive; p53null 32C kill: -5.6%

How did C#Cc1cccc(Nc2ncnc3cc(OC)c(OCCCCCCC(=O)NO)cc23)c1 do in these assays?
SKOV3 invasion: 6.3%

Results for O=C(Nc1ccccc1)Nc1ccc(-c2ccc(C(=O)[C@H]3CCC[C@H]3C(=O)O)cc2)cc1 ?
SKOV3 invasion: -6.6%

Results for COc1cc(/C=C(\C#N)c2nc3ccc(C)cc3[nH]2)ccc1OC(C)C ?
p53null 39C kill: -18.6%; mTORC1 inh: -4.1%; S16 F2sN tox: 17.4%; SKOV3 invasion: -9.9%; PMP22 txn: -4.3%; p53null 32C kill: -16.2%

Results for OCCn1cc(-c2ccc3c(c2)CCC3=NO)c(-c2ccncc2)n1 ?
SKOV3 invasion: 11.9%

How did Cc1ccc(F)cc1NC(=O)CSc1nc(-c2cccs2)cc(C(F)(F)F)n1 do in these assays?
p53null 39C kill: inconclusive; mTORC1 inh: inconclusive; S16 F2sN tox: 0.0%; SKOV3 invasion: -0.7%; PMP22 txn: 14.1µM*; p53null 32C kill: -3.1%; NLuc sat counter: -20.1%; NLuc Km ctr: -17.0%; FLuc ctr PMP22: 2.1%; S16 F2sN tox cnf: -7.5%; PMP22 txn cnf: -14.2%

What do the screens show for `Cc1ccc(C)c(NC(=O)Cn2c(=O)n(Cc3ccc4c(c3)OCO4)c(=O)c3ccc(C(=O)NC4CCCCC4)cc32)c1`?
p53null 39C kill: -9.4%; mTORC1 inh: 1.8%; S16 F2sN tox: 11.3%; SKOV3 invasion: inactive; PMP22 txn: 4.01µM*; p53null 32C kill: -4.3%; NLuc sat counter: 5.5%; NLuc Km ctr: 5.5%; FLuc ctr PMP22: 4.7%; S16 F2sN tox cnf: -9.6%; PMP22 txn cnf: 18.3µM*; PMP22 prot conf: 1.0%
